# Measured values reported in article PMC7862700, “An all-to-all approach to the identification of sequence-specific readers for epigenetic DNA modifications on cytosine”.
# Legend:
# Test in all cases: DAPPL (digital affinity profiling via proximity ligation, sequencing); 10 mM Tris-HCl pH 7.5, 50 mM NaCl, 1 mM DTT, 4% glycerol, room temperature, 30 min; GST-TFs on glutathione beads, 16-mer random dsDNA library, 0.1% formaldehyde crosslink after washing; high values mean tight binding
# FLI1 = biological target: T1, FLI1 (Homo sapiens, UniProt Q01543 1-452); settings: protein: recombinant; tags: N-terminal GST; dsDNA, one strand shown
# T1 sequence: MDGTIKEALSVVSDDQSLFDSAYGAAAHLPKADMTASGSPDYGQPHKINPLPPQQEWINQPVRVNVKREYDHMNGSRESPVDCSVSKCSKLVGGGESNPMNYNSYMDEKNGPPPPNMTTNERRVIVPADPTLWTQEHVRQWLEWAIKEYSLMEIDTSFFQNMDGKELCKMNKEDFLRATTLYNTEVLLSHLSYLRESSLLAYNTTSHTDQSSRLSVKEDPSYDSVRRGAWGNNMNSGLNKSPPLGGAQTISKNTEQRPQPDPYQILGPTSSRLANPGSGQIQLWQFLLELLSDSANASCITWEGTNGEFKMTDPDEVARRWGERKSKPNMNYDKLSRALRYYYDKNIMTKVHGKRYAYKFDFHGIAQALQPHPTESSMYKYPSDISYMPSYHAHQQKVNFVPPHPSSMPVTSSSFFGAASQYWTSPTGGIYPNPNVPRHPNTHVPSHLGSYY
# Summary of the method: (§1)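 Pools were built from human transcription factors expressed in yeast as GST fusions, captured on glutathione beads and DNA-barcoded, along with a tag-only sample. Incubation with 200 nmole of a 16-mer random double-stranded DNA library lasted 30 min at room temperature in Tris/NaCl/DTT/glycerol buffer, and was followed by washing, 0.1% formaldehyde crosslinking, proximity ligation, PCR amplification and Illumina NextSeq500 sequencing. Binding signal is the quotient of each hexamer's read frequency for a factor and its frequency for the tag-only sample.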
# ELK1 = biological target: T2, ELK1 (Homo sapiens, UniProt P19419 1-428); settings: protein: recombinant; tags: N-terminal GST; dsDNA, one strand shown
# T2 sequence: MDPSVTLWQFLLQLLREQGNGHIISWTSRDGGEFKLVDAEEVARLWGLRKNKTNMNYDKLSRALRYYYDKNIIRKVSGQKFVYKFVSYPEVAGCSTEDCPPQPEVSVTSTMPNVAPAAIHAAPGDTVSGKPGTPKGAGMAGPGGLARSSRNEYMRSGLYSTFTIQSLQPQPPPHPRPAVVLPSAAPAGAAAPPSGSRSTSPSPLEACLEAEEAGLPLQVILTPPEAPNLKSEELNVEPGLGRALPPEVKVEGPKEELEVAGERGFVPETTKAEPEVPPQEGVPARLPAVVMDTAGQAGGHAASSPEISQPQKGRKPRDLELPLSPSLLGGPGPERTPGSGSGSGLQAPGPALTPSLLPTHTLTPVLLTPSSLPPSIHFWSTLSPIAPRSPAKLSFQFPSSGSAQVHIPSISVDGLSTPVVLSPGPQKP
# Summary of the method: as §1
# GABPA = biological target: T3, GABPA (Homo sapiens, UniProt Q06546 1-454); settings: protein: recombinant; tags: N-terminal GST; dsDNA, one strand shown
# T3 sequence: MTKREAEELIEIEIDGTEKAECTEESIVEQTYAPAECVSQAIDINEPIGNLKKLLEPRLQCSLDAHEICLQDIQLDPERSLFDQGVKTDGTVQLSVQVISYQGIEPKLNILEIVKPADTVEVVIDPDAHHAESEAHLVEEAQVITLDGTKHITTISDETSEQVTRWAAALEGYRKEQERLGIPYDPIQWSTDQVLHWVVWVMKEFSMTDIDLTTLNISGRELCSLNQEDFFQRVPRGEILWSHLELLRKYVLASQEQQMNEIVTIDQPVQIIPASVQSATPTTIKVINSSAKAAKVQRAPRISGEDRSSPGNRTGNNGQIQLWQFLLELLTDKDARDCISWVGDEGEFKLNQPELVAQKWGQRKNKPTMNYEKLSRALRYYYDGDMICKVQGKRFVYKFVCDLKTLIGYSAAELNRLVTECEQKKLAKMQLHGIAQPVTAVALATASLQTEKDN
# Summary of the method: as §1
# ERG = biological target: T4, ERG (Homo sapiens, UniProt P11308 1-479); settings: protein: recombinant; tags: N-terminal GST; dsDNA, one strand shown
# T4 sequence: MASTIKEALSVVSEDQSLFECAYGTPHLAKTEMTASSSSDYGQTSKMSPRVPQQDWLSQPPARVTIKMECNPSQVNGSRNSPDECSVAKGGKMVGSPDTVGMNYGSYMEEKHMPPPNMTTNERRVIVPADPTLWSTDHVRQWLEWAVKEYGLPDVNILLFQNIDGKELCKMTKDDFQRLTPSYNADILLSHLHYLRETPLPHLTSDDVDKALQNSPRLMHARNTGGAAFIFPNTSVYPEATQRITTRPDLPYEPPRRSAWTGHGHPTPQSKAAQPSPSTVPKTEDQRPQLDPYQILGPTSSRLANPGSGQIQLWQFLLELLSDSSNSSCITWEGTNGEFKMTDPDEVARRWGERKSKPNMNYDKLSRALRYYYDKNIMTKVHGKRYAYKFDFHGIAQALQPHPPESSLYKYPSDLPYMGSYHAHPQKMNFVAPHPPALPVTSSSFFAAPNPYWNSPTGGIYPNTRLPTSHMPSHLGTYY
# Summary of the method: as §1
# ELF1 = ELF1 (Homo sapiens, UniProt P32519 1-619); settings: protein: recombinant; tags: N-terminal GST; dsDNA, one strand shown
# Summary of the method: as §1
# EHF = biological target: T5, EHF (Homo sapiens, UniProt Q9NZC4 1-300); settings: protein: recombinant; tags: N-terminal GST; dsDNA, one strand shown
# T5 sequence: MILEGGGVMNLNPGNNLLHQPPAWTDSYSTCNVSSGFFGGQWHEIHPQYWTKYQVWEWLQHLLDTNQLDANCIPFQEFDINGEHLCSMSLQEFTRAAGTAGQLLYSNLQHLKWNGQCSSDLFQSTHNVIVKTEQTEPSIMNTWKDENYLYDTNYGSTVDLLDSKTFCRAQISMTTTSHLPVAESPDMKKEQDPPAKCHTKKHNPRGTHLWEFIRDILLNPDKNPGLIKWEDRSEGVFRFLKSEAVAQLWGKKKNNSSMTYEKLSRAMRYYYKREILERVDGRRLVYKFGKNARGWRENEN
# Summary of the method: as §1
# SPI1 = SPI1 (Homo sapiens, UniProt P17947 1-270); settings: protein: recombinant; tags: N-terminal GST; dsDNA, one strand shown
# Summary of the method: as §1
# SPIB = SPIB (Homo sapiens, UniProt Q01892 1-262); settings: protein: recombinant; tags: N-terminal GST; dsDNA, one strand shown
# Summary of the method: as §1
# ELK3 = biological target: T6, ELK3 (Homo sapiens, UniProt P41970 1-407); settings: protein: recombinant; tags: N-terminal GST; dsDNA, one strand shown
# T6 sequence: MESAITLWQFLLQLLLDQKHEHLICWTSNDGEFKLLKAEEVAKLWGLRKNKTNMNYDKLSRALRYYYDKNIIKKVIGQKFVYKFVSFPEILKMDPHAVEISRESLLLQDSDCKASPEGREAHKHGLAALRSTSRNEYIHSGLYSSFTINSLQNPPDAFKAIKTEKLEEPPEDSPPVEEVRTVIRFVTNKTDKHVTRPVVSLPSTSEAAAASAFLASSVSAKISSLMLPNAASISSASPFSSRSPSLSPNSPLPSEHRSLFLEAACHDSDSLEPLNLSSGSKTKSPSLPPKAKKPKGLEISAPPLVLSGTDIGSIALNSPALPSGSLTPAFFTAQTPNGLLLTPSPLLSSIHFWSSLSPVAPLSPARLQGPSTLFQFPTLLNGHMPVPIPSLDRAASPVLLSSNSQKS
# Summary of the method: as §1
# FEV = biological target: T7, FEV (Homo sapiens, UniProt Q99581 1-238); settings: protein: recombinant; tags: N-terminal GST; dsDNA, one strand shown
# T7 sequence: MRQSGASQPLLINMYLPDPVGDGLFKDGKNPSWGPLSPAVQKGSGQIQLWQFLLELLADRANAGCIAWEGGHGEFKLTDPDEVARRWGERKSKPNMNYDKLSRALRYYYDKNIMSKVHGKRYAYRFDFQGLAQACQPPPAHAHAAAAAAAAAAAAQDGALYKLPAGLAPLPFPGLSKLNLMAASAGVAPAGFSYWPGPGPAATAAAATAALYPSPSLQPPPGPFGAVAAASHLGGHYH
# Summary of the method: as §1
# ETV5 = ETV5 (Homo sapiens, UniProt P41161 1-510); settings: protein: recombinant; tags: N-terminal GST; dsDNA, one strand shown
# Summary of the method: as §1
# HSF1 = HSF1 (Homo sapiens, UniProt Q00613 1-529); settings: protein: recombinant; tags: N-terminal GST; chain copies: 3; dsDNA, one strand shown
# Summary of the method: as §1
# SPIC = biological target: T8, SPIC (Homo sapiens, UniProt Q8N5J4 1-248); settings: protein: recombinant; tags: N-terminal GST; dsDNA, one strand shown
# T8 sequence: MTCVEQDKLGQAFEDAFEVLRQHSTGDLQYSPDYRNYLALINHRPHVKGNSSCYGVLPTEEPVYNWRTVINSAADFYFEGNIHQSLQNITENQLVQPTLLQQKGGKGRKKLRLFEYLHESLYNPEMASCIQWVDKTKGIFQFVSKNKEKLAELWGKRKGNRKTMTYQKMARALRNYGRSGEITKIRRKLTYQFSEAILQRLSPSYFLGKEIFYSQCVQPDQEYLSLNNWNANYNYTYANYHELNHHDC
# Summary of the method: as §1
# ELF4 = ELF4 (Homo sapiens, UniProt Q99607 1-663); settings: protein: recombinant; tags: N-terminal GST; dsDNA, one strand shown
# Summary of the method: as §1
# ELK4 = biological target: T9, ELK4 (Homo sapiens, UniProt P28324-2 1-405); settings: protein: recombinant; tags: N-terminal GST; dsDNA, one strand shown
# T9 sequence: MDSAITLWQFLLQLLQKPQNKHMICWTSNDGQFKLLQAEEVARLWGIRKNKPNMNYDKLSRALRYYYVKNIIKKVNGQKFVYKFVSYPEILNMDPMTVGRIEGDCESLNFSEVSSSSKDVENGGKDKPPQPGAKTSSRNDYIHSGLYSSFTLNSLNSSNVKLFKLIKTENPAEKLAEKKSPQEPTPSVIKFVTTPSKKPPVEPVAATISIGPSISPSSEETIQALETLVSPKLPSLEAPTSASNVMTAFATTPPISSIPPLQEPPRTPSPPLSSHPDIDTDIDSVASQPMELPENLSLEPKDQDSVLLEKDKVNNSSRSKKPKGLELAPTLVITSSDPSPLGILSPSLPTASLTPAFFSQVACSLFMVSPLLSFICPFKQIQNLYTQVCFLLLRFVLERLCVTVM
# Summary of the method: as §1
# ETV2 = biological target: T10, ETV2 (Homo sapiens, UniProt O00321 1-342); settings: protein: recombinant; tags: N-terminal GST; dsDNA, one strand shown
# T10 sequence: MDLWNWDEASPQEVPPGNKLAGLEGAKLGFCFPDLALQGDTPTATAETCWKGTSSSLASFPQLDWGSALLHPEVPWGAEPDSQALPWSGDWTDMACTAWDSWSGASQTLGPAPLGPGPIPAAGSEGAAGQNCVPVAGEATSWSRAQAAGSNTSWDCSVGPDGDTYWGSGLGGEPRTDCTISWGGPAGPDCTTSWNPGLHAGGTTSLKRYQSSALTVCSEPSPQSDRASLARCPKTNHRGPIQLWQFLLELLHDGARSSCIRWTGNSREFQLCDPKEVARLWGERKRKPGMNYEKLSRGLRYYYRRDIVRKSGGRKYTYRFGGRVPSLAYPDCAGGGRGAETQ
# Summary of the method: as §1
# ELF3 = biological target: T11, ELF3 (Homo sapiens, UniProt P78545 1-371); settings: protein: recombinant; tags: N-terminal GST; dsDNA, one strand shown
# T11 sequence: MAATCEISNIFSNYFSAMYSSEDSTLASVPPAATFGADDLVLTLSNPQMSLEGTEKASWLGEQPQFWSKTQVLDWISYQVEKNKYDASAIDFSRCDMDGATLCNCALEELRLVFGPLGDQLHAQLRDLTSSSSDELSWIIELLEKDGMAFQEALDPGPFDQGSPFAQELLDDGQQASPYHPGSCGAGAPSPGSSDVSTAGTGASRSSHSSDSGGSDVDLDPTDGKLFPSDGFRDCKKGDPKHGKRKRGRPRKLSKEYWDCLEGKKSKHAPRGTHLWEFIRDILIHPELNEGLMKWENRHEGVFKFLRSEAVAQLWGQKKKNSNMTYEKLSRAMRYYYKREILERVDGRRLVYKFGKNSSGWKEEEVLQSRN
# Summary of the method: as §1
# CRX = CRX (Homo sapiens, UniProt O43186 1-299); settings: protein: recombinant; tags: N-terminal GST; dsDNA, one strand shown
# Summary of the method: as §1
# ETV1 = ETV1 (Homo sapiens, UniProt P50549 1-477); settings: protein: recombinant; tags: N-terminal GST; dsDNA, one strand shown
# Summary of the method: as §1
# Sequence of ELF1 (P32519 whole entry): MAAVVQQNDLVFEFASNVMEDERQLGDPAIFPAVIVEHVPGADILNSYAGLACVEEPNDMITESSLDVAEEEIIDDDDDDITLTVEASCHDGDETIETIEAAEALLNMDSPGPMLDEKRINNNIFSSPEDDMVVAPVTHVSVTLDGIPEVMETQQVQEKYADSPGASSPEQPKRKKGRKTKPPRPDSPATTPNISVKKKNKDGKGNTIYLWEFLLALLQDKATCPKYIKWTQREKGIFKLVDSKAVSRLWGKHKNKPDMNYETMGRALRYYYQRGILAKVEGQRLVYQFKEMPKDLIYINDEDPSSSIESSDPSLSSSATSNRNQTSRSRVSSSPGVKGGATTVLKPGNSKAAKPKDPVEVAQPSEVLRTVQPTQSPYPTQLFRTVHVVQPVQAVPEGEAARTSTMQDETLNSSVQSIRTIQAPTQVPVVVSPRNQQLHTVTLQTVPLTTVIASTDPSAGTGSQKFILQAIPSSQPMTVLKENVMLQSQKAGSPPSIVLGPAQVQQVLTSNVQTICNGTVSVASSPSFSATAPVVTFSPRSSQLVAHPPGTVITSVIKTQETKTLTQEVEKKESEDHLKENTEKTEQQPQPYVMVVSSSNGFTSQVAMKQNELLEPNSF
# Sequence of SPIB (Q01892 whole entry): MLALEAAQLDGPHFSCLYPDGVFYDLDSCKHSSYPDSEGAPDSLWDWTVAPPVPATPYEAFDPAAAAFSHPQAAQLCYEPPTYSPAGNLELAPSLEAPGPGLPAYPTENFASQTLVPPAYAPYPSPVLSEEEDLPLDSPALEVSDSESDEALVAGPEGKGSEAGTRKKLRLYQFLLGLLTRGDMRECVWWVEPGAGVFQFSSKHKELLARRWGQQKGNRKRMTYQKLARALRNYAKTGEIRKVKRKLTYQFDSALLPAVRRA
# Sequence of ETV1 (P50549 whole entry): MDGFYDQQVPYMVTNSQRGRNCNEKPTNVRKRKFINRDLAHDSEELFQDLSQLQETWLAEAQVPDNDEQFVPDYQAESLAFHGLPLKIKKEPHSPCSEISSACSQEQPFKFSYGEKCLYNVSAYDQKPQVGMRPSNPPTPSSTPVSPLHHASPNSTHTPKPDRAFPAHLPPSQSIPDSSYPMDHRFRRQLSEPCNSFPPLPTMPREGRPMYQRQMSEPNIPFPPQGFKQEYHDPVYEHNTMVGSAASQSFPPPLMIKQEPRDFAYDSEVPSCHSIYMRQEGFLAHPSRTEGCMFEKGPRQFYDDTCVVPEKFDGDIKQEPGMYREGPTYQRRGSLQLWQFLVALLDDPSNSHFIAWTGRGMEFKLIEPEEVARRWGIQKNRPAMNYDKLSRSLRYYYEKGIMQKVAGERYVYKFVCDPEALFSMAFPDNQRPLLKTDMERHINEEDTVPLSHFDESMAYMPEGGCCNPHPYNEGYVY
# Sequence of ELF4 (Q99607 whole entry): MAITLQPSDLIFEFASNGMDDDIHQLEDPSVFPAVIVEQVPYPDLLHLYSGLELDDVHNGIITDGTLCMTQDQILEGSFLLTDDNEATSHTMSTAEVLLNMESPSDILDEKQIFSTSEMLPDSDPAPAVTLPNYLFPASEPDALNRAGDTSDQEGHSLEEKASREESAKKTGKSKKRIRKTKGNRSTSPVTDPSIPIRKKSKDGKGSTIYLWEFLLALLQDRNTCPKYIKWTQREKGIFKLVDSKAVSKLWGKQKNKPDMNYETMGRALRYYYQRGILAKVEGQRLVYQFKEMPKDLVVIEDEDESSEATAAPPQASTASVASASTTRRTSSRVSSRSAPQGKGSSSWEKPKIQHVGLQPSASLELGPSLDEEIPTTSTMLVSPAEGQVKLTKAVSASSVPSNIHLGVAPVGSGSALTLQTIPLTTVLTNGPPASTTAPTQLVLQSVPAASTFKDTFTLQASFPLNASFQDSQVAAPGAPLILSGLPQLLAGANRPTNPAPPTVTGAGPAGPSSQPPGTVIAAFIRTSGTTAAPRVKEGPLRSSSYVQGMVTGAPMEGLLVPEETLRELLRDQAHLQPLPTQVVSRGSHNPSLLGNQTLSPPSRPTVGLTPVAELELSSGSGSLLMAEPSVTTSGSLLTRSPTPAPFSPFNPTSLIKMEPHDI
# Sequence of CRX (O43186 whole entry): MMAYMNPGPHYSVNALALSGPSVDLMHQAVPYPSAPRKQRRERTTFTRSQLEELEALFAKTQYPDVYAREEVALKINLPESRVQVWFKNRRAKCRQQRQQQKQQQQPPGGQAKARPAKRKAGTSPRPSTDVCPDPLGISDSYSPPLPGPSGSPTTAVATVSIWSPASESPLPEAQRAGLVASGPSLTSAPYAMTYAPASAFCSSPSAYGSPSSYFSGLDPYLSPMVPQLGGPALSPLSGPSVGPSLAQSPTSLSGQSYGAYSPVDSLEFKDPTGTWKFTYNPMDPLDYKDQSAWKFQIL
# Sequence of ETV5 (P41161 whole entry): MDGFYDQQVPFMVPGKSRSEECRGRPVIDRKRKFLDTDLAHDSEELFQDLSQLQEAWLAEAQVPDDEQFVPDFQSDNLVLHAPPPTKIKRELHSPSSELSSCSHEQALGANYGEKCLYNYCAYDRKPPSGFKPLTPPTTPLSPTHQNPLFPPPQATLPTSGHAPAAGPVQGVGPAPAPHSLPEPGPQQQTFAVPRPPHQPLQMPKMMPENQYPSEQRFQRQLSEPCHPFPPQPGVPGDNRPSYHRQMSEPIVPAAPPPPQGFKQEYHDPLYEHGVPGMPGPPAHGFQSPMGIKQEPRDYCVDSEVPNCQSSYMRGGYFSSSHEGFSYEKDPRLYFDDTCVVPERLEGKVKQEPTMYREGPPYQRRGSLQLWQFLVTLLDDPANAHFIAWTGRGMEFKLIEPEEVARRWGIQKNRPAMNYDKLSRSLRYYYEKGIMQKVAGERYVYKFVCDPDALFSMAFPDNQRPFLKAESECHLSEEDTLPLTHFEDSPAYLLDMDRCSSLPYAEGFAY
# Sequence of HSF1 (Q00613 whole entry): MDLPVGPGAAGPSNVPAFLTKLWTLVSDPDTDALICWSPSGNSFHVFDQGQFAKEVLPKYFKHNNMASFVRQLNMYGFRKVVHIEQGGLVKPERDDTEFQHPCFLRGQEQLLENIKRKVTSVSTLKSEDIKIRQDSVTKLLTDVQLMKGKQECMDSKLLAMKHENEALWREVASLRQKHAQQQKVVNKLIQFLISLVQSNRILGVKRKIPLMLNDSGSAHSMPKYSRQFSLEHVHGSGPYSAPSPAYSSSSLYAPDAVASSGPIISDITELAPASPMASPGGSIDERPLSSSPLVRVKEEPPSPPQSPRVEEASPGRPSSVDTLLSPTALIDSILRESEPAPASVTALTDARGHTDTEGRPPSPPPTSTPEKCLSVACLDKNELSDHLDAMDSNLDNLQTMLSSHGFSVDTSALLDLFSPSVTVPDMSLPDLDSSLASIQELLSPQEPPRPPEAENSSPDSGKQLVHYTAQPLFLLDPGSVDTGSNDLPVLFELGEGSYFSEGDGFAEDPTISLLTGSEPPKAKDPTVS
sequence,measurement,setting,value
CTATAA,binding signal,FLI1,"1.26 fold enrichment (6-mer frequency, TF over GST control)"
same,binding signal,ELK1,"1.22 fold enrichment (6-mer frequency, TF over GST control)"
same,binding signal,GABPA,"1.18 fold enrichment (6-mer frequency, TF over GST control)"
same,binding signal,ERG,"1.2 fold enrichment (6-mer frequency, TF over GST control)"
same,binding signal,ELF1,"1.27 fold enrichment (6-mer frequency, TF over GST control)"
same,binding signal,EHF,"1.12 fold enrichment (6-mer frequency, TF over GST control)"
same,binding signal,SPI1,"1.25 fold enrichment (6-mer frequency, TF over GST control)"
same,binding signal,SPIB,"1.35 fold enrichment (6-mer frequency, TF over GST control)"
same,binding signal,ELK3,"1.25 fold enrichment (6-mer frequency, TF over GST control)"
same,binding signal,FEV,"1.16 fold enrichment (6-mer frequency, TF over GST control)"
same,binding signal,ETV5,"1.23 fold enrichment (6-mer frequency, TF over GST control)"
same,binding signal,HSF1,"1.51 fold enrichment (6-mer frequency, TF over GST control)"
same,binding signal,SPIC,"1.35 fold enrichment (6-mer frequency, TF over GST control)"
same,binding signal,ELF4,"1.26 fold enrichment (6-mer frequency, TF over GST control)"
same,binding signal,ELK4,"1.36 fold enrichment (6-mer frequency, TF over GST control)"
same,binding signal,ETV2,"1.15 fold enrichment (6-mer frequency, TF over GST control)"
same,binding signal,ELF3,"1.25 fold enrichment (6-mer frequency, TF over GST control)"
same,binding signal,CRX,"1.83 fold enrichment (6-mer frequency, TF over GST control)"
same,binding signal,ETV1,"1.2 fold enrichment (6-mer frequency, TF over GST control)"
